Compounds with a hit are over-represented: about 0.98% of the library has one in this group of screens.
Cardiac RTF inh – cardiac RTF calcium desensitization | P19429+P45379 | IANBD-labeled cardiac RTF, Ca2+ fluorescence | inhibition, % at 7.15 µM | actives 0.12% (n = 340,000) | AID 493244;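 active = inhibition above the mean inhibition of all tested compounds plus 3 SD, cut at about 17% in these data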;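 also: assay run at fixed EC70 calcium of 1.6 mM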
eLon inh – inhibitors of E. coli Lon protease | actives 0.42% (n = 360,000) | purified E. coli Lon protease, fluorescence polarization | inhibition, % at 7.94 µM | P0A9M0 | AID 602123; in the data active = inhibition above about 13%, passing the limit was not always enough;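 also: 0% = enzyme with probe and DMSO and 100% = no enzyme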
Keap1 Nrf2 FP – inhibitors of human Keap1-Nrf2 protein-protein interaction; AID 504523; actives 0.15% (n = 340,000); Keap1 Kelch-Nrf2 peptide fluorescence polarization, 1536-well; inhibition, % at 9.4 µM; Q14145; in the data active = inhibition above about 12%;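 also: human Keap1 Kelch domain with fluorescein labeled Nrf2 9mer peptide probe; 0% = neutral control wells and 100% = peptide positive control; higher means more block of Keap1 binding to Nrf2 peptide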
EBV gp42 block – inhibitors of Epstein-Barr virus glycoprotein 42; AID 1085; inhibition, % (tested at 21.74 µM); actives 0.42% (n = 220,000); Fluorescence polarization binding assay, mP read-out; in the data active = inhibition above about 50%
LANA DNA inh – inhibitors of KSHV LANA C-terminal domain DNA binding | MBP-C-LANA/FAM-LBS DNA binding, fluorescence polarization | inhibition, % at 9 µM | actives 0.078% (n = 340,000);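 active = highest replicate inhibition at or above 60% at 9 µM, even if other replicates fall short; inactive = all replicates below 60% inhibition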;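 also: 0% = neutral control wells and 100% = 4 µM acridine orange control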
RTF Ca sens act – increases calcium sensitivity of human cardiac regulated thin filaments | IANBD-labeled TnC RTF fluorescence at EC20 calcium; 0% EC20 calcium, 100% full calcium | actives 0.24% (n = 340,000) | activation, % at 7.2 µM | AID 493008;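 active = activation above the mean over all tested compounds plus 3 SD, cut at about 30% in these data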;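 also: rise in fluorescence read as greater calcium sensitivity of cardiac thin filaments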
Keap1 Kelch bind – binders of human Keap1 Kelch domain | shares compounds with Keap1 Nrf2 FP | Keap1 Kelch thermal shift, delta Tm; hits give high values | max delta Tm, degrees C | actives 8% (n = 400); in the data active = max delta Tm above about 0.48 degrees C
Dye-only ctr – shifts Sypro Orange melt without protein, a false positive; delta Tm, degrees C (concentration not given with the values); Sypro Orange dye-only thermal melt, no protein, delta Tm; top dose 26 µM; 140 tested, under 10 active; shares compounds with Keap1 Nrf2 FP;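 active = at highest dose tested, delta Tm positive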
* = called active by the depositor.

Results for O=C(CN1C(=O)NC2(CCCC2)C1=O)Nc1cccc(C(F)(F)F)c1 ?
Cardiac RTF inh: -16; eLon inh: -5; Keap1 Nrf2 FP: -3; LANA DNA inh: 1; RTF Ca sens act: 0

What do the screens show for `CC1CCCCC1NC(=O)COC(=O)CN1C(=O)c2ccccc2C1=O` (configuration not stated)?
Cardiac RTF inh: -3; eLon inh: -2; Keap1 Nrf2 FP: -1; LANA DNA inh: 0; RTF Ca sens act: 0

How did CCCCOc1ccc(/C=C/C(=O)Nc2ccc([N+](=O)[O-])cc2C)cc1 do in these assays?
Cardiac RTF inh: -1; eLon inh: 6; Keap1 Nrf2 FP: -6; EBV gp42 block: -2; LANA DNA inh: -2; RTF Ca sens act: 9

What do the screens show for `CCC(C)NC(=O)C1(N2C(=O)c3ccccc3C2=O)CCCC1` (configuration not stated)?
Cardiac RTF inh: -12; eLon inh: -2; Keap1 Nrf2 FP: -5; LANA DNA inh: 1; RTF Ca sens act: -3

How did CC(=O)Nc1ccc(NS(=O)(=O)c2ccc3c(c2)oc(=O)n3C)cc1 do in these assays?
Cardiac RTF inh: -7; eLon inh: -4; Keap1 Nrf2 FP: 19*; LANA DNA inh: 14; RTF Ca sens act: 4; Keap1 Kelch bind: -0.06

What do the screens show for `CCOc1ccc(NC(=O)CN(C)C(=O)C2CC(=O)N(Cc3ccco3)C2)cc1OCC` (configuration not stated)?
Cardiac RTF inh: 4; eLon inh: -4; Keap1 Nrf2 FP: -5; LANA DNA inh: 2; RTF Ca sens act: -1

How did Cc1nn(-c2ccccc2Cl)c(Cl)c1/C=N/Nc1nc2ccccc2s1 do in these assays?
Cardiac RTF inh: -23; eLon inh: -18; Keap1 Nrf2 FP: 34*; EBV gp42 block: -14; LANA DNA inh: 4; RTF Ca sens act: -5; Keap1 Kelch bind: -0.11

How did CCOc1ccc(C(=O)N/N=C/c2ccc(-c3ccc(S(=O)(=O)Nc4ncccn4)cc3)o2)cc1 do in these assays?
Cardiac RTF inh: 0; eLon inh: 12; Keap1 Nrf2 FP: 6; EBV gp42 block: 33; LANA DNA inh: 1; RTF Ca sens act: 0

What do the screens show for `COc1ccccc1-c1cccc2nccn12`?
eLon inh: -3

What do the screens show for `Cc1ccccc1OCCC(=O)Nc1cc(S(=O)(=O)N2CCCCC2)ccc1N1CCN(C)CC1`?
Cardiac RTF inh: -12; eLon inh: -6; Keap1 Nrf2 FP: 54*; LANA DNA inh: 28; RTF Ca sens act: 18; Keap1 Kelch bind: 0.02

What do the screens show for `Fc1ccc(C2=CC(c3ccc(Br)o3)n3ncnc3N2)cc1` (configuration not stated)?
Cardiac RTF inh: -197; eLon inh: 137*; Keap1 Nrf2 FP: 36*; EBV gp42 block: 62*; LANA DNA inh: 64*; RTF Ca sens act: 172*; Keap1 Kelch bind: -0.17

How did CCCCCC(=O)N1CCCC1 do in these assays?
Cardiac RTF inh: -2; eLon inh: -2; Keap1 Nrf2 FP: 16*; EBV gp42 block: 1; LANA DNA inh: -2; RTF Ca sens act: 2; Keap1 Kelch bind: -0.08; Dye-only ctr: -23

How did Cc1cccc(N2C(=O)c3cccc4cccc(c34)C2=O)c1 do in these assays?
Cardiac RTF inh: -6; eLon inh: -3; Keap1 Nrf2 FP: -4; LANA DNA inh: -2; RTF Ca sens act: -1

How did Cc1cnc(NC(=O)Cc2ccc(S(=O)(=O)N3CCOCC3)s2)s1 do in these assays?
Cardiac RTF inh: -5; eLon inh: 20; Keap1 Nrf2 FP: 13*; LANA DNA inh: 8; RTF Ca sens act: 5; Keap1 Kelch bind: -0.11

Results for COc1cc2c3nnc(-c4ccc(F)cc4)c-3cn(Cc3ccccc3F)c2cc1OC ?
Cardiac RTF inh: 0; eLon inh: -5; Keap1 Nrf2 FP: 17*; EBV gp42 block: -64; LANA DNA inh: 32; RTF Ca sens act: 5; Keap1 Kelch bind: -0.19

What do the screens show for `O=C(CN1C(=O)NC2(CCCC2)C1=O)Nc1ccc(C(F)(F)F)cc1`?
Cardiac RTF inh: 3; eLon inh: -6; Keap1 Nrf2 FP: 12*; LANA DNA inh: -2; RTF Ca sens act: -7; Keap1 Kelch bind: -0.12

Results for COc1ccccc1CC1CC(=O)N(c2ccc([N+](=O)[O-])cc2)C1=O (configuration not stated) ?
eLon inh: 7

What do the screens show for `COCCNC(=S)NN(c1ccccc1)c1ccccc1`?
Cardiac RTF inh: -2; eLon inh: 2; Keap1 Nrf2 FP: -1; EBV gp42 block: -1; LANA DNA inh: 0; RTF Ca sens act: 0

How did CCCNC(=O)C[C@H]1C[C@H]2c3cc(NC(=O)Nc4ccc(F)cc4)ccc3O[C@H]2[C@@H](CO)O1 do in these assays?
eLon inh: 3

Results for CN1/C(=C\C=C(/C#N)C(=O)Nc2ccc(Cl)cc2)C(C)(C)c2ccccc21 ?
Cardiac RTF inh: -18; eLon inh: -88; Keap1 Nrf2 FP: 14*; EBV gp42 block: 6; LANA DNA inh: 33; RTF Ca sens act: 10; Keap1 Kelch bind: -0.06

How did CCc1nc2ccc(C(=O)NCCCN3CCCC3=O)cn2c1N(C=O)CC do in these assays?
eLon inh: -4

Results for NC(=O)CC(NC(=O)Cc1cccc2ccccc12)c1ccc(NCc2ccccc2)c([N+](=O)[O-])c1 (configuration not stated) ?
Cardiac RTF inh: 2; eLon inh: 7; Keap1 Nrf2 FP: 22*; EBV gp42 block: -26; LANA DNA inh: 18; RTF Ca sens act: -1; Keap1 Kelch bind: -0.11

What do the screens show for `COC(=O)c1c(C)[nH]c(C(=O)C(C)OC(=O)c2c(C)noc2C)c1C` (configuration not stated)?
Cardiac RTF inh: 4; eLon inh: 3; Keap1 Nrf2 FP: -3; LANA DNA inh: 0; RTF Ca sens act: -9

What do the screens show for `CN1/C(=C\C=C(C#N)C#N)C(C)(C)c2ccccc21`?
Cardiac RTF inh: -7; eLon inh: -23; Keap1 Nrf2 FP: 45*; EBV gp42 block: -62; LANA DNA inh: 165; RTF Ca sens act: 1; Keap1 Kelch bind: 0

What do the screens show for `O=C(/C=C/c1ccccc1Cl)NCCCn1ccnc1`?
Cardiac RTF inh: -10; eLon inh: -6; Keap1 Nrf2 FP: 38*; LANA DNA inh: 19; RTF Ca sens act: 2; Keap1 Kelch bind: -0.01

What do the screens show for `O=C(CCCCCCCC(=O)N1CCCCCC1)N1CCCCCC1`?
Cardiac RTF inh: 3; eLon inh: -5; Keap1 Nrf2 FP: -1; LANA DNA inh: 0; RTF Ca sens act: 2

What do the screens show for `COc1cc(/C=C2/SC(=S)N(Cc3ccccc3)C2=O)ccc1OCC(=O)O`?
Cardiac RTF inh: 2; eLon inh: -33; Keap1 Nrf2 FP: -3; LANA DNA inh: -1; RTF Ca sens act: -3
